Measurements taken from the supplement of paper PMC11732987, “Enantioselective OTUD7B fragment discovery through chemoproteomics screening and high-throughput optimisation” (Communications Chemistry, 2025).

Columns and labels:
Test in all cases: log2 ratio of Biotin-Ahx-Ub-VS probe labelling (fragment/DMSO); higher = less target engagement (more negative = stronger competition), active = hit call of the paper (q ≤ 0.05, log2 ratio ≤ -1)
Conditions in all cases: compound concentration: 200 uM; treatment time: 3 h
USP42 = molecular target: T1, USP42 (UniProt Q9H9J4)
T1 sequence (whole entry): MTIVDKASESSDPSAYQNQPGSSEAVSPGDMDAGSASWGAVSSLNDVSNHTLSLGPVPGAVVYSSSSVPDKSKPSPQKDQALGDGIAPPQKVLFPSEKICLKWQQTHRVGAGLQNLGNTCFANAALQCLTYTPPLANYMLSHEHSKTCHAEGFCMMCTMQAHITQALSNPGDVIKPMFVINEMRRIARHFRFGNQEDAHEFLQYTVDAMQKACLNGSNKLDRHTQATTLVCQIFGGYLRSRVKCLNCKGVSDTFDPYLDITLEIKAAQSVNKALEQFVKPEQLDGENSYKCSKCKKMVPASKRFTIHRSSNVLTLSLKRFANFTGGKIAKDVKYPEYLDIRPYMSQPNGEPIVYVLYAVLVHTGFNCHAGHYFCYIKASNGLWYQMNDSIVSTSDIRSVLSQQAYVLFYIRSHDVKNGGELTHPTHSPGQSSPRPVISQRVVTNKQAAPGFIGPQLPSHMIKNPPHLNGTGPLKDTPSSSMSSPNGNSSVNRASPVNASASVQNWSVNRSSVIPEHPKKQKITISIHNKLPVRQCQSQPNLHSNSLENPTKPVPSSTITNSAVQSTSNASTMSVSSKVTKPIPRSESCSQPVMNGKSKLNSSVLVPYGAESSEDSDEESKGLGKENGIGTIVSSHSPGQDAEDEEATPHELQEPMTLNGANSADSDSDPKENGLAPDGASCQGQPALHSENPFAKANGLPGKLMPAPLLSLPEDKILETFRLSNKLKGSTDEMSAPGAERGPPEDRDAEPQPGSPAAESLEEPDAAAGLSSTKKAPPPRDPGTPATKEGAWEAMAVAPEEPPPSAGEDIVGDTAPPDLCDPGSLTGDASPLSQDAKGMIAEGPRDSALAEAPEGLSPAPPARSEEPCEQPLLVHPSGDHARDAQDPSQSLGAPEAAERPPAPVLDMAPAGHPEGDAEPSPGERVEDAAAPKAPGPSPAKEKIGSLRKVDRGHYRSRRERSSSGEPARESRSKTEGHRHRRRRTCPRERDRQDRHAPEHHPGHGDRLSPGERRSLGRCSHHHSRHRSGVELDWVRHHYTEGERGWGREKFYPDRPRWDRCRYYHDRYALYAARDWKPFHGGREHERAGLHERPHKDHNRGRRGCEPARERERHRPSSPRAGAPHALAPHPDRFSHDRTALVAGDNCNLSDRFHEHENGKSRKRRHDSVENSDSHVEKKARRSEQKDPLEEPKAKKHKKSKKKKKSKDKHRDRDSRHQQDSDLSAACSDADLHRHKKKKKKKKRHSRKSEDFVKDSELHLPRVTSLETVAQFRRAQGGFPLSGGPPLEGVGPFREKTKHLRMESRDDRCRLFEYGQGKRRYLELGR
Summary of the method: (§1)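 Fragment (200 µM) or vehicle was incubated for 3 h with triplicate HEK293T lysate samples of 495 µg, which were then treated with Biotin-Ahx-Ub-VS at 0.5 µM final for 1 h. Labelled DUBs were enriched on NeutrAvidin, digested with LysC and trypsin, and analysed by diaPASEF LC-MS/MS. Values are average log2 fragment/vehicle ratios from an unpaired t-test on global-median-normalised Spectronaut label-free quantities, using proteins with ≥2 unique peptides.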

USP46 = USP46 (UniProt P62068)
USP46, sequence (P62068 whole entry): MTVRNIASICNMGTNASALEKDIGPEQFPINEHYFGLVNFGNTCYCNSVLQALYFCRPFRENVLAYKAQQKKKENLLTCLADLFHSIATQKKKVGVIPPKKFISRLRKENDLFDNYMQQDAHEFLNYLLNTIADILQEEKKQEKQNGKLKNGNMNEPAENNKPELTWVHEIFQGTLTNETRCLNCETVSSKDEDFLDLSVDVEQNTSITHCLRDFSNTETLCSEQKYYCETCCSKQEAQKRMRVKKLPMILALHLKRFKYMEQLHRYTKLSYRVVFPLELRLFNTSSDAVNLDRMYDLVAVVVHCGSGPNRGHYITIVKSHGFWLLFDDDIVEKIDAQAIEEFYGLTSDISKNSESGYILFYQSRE
Summary of the method: as §1

USP47 = molecular target: T2, USP47 (UniProt Q96K76)
T2 sequence (whole entry): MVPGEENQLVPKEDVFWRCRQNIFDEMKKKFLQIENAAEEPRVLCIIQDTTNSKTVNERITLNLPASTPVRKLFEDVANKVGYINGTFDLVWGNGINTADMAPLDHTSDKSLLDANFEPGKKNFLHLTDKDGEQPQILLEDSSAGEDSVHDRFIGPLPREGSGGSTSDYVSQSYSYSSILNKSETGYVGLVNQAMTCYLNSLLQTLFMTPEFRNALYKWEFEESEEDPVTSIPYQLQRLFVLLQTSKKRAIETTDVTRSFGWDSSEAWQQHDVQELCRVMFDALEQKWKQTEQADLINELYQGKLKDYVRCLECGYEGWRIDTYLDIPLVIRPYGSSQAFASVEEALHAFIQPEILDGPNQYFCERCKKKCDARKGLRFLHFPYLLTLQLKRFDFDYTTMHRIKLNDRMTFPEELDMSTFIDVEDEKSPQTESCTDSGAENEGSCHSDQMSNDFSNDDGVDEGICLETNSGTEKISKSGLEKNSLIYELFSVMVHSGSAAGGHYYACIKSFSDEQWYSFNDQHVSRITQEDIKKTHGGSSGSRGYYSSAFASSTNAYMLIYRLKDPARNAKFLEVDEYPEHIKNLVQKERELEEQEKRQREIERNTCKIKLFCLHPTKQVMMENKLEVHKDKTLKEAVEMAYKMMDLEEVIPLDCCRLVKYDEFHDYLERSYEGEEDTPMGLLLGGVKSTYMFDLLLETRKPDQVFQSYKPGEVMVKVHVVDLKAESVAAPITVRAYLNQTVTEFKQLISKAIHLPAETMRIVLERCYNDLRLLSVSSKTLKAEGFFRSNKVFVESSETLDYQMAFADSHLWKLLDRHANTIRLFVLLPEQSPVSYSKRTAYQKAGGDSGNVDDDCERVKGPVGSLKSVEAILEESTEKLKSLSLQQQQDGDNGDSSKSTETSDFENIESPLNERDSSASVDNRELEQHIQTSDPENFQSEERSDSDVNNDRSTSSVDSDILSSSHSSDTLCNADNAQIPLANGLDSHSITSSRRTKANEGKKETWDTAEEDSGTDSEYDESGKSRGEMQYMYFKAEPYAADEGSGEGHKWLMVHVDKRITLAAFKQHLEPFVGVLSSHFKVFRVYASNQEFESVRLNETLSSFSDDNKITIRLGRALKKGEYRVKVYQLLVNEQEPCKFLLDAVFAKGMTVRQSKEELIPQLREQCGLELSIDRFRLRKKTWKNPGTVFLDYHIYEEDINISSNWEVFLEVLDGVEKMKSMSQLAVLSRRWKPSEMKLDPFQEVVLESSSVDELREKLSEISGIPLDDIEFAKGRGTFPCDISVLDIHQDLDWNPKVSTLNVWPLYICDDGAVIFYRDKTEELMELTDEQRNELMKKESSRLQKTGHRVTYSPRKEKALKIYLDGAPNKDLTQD
Summary of the method: as §1

USP48 = molecular target: T3, USP48 (UniProt Q86UV5)
T3 sequence (whole entry): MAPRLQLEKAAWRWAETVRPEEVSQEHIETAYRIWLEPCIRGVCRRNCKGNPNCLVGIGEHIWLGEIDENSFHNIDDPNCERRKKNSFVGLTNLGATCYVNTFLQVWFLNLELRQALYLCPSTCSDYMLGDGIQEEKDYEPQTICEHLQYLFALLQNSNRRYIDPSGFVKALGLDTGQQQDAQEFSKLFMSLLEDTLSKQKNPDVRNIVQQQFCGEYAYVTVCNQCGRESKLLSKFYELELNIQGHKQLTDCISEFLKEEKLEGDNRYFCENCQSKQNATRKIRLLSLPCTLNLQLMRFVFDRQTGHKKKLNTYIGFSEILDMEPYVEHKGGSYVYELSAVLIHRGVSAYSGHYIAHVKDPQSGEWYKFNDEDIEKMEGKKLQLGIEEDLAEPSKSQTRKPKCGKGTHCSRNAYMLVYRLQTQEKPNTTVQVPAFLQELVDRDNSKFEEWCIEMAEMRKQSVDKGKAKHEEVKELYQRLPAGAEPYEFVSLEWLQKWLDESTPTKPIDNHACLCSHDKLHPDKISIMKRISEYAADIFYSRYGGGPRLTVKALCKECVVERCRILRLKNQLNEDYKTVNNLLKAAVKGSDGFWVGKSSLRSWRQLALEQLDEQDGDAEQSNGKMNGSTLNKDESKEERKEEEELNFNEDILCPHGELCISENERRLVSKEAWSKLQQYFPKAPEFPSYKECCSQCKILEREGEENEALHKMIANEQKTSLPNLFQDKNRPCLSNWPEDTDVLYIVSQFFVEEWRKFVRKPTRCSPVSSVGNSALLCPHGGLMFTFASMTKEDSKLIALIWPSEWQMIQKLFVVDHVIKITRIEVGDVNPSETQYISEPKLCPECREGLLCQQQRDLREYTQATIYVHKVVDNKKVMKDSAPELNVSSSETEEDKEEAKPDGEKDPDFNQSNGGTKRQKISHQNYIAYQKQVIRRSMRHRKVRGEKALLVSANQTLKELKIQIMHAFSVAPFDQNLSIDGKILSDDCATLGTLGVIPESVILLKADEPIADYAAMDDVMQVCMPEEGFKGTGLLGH
Summary of the method: as §1

USP5 = molecular target: T4, USP5 (UniProt P45974)
T4 sequence (whole entry): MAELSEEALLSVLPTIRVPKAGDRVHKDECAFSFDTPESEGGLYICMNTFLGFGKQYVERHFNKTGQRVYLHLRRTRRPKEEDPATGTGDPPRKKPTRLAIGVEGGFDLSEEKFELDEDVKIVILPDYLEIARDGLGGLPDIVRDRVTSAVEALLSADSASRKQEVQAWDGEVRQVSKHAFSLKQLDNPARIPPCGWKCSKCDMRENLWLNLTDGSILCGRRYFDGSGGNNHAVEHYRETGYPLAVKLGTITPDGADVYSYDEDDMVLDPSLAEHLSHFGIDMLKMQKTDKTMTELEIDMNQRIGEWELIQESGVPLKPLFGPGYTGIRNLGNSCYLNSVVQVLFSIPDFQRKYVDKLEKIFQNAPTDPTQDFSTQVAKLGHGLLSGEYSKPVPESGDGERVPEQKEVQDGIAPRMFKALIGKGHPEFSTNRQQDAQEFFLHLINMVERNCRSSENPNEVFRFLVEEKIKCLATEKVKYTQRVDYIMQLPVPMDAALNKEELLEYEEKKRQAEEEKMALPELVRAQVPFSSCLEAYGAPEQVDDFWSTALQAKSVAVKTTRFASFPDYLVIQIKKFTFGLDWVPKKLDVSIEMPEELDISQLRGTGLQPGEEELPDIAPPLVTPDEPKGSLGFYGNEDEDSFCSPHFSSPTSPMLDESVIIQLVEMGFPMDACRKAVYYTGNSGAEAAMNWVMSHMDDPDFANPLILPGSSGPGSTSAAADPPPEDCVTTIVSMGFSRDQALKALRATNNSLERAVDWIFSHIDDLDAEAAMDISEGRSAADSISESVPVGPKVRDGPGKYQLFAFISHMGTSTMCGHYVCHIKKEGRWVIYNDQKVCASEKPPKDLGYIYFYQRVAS
Summary of the method: as §1

USP54 = USP54 (UniProt Q70EL1)
USP54, sequence (Q70EL1 whole entry): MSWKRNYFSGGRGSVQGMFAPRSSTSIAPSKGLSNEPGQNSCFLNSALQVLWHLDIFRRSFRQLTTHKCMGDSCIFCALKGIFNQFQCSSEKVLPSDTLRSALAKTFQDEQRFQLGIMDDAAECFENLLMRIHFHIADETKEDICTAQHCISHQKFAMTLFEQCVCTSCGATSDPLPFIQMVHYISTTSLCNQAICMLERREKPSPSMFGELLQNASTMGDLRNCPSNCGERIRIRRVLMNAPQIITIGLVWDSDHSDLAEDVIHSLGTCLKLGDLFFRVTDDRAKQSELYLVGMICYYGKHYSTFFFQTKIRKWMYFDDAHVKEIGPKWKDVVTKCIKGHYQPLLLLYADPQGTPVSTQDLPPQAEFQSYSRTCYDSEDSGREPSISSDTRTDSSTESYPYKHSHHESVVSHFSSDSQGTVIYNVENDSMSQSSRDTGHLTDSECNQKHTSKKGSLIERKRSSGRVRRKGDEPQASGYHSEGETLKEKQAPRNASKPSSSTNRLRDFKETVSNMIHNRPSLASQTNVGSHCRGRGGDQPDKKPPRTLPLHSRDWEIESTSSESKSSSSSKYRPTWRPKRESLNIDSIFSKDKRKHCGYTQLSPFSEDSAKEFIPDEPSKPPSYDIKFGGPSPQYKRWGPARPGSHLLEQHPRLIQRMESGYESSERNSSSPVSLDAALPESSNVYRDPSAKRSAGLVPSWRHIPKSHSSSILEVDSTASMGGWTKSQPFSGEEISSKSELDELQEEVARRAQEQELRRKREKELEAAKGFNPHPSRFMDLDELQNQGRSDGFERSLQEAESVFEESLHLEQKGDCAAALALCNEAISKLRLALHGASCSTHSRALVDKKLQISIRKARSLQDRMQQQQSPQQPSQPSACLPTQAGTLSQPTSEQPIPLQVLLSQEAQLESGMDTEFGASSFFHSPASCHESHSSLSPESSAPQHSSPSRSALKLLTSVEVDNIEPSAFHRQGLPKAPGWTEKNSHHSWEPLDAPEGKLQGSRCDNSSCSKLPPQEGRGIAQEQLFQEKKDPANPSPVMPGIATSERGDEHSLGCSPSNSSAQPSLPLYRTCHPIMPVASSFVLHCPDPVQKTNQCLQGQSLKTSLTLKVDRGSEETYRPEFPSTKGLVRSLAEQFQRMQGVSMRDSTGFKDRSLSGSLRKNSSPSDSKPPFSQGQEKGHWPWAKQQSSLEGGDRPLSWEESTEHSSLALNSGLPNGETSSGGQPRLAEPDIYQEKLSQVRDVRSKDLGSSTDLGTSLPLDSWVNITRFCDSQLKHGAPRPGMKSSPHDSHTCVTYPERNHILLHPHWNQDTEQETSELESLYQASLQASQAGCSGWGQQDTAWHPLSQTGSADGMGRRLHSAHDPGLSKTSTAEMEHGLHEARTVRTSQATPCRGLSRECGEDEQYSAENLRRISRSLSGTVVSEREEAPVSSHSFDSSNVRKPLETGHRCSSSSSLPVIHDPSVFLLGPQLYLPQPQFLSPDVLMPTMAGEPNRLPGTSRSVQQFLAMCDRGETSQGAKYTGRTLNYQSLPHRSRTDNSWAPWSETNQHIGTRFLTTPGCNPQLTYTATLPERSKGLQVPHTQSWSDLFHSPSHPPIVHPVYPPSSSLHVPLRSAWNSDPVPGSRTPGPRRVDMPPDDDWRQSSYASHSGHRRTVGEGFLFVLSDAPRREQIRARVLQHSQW
Summary of the method: as §1

USP7 = USP7 (UniProt Q93009)
USP7, sequence (Q93009 whole entry, looked up): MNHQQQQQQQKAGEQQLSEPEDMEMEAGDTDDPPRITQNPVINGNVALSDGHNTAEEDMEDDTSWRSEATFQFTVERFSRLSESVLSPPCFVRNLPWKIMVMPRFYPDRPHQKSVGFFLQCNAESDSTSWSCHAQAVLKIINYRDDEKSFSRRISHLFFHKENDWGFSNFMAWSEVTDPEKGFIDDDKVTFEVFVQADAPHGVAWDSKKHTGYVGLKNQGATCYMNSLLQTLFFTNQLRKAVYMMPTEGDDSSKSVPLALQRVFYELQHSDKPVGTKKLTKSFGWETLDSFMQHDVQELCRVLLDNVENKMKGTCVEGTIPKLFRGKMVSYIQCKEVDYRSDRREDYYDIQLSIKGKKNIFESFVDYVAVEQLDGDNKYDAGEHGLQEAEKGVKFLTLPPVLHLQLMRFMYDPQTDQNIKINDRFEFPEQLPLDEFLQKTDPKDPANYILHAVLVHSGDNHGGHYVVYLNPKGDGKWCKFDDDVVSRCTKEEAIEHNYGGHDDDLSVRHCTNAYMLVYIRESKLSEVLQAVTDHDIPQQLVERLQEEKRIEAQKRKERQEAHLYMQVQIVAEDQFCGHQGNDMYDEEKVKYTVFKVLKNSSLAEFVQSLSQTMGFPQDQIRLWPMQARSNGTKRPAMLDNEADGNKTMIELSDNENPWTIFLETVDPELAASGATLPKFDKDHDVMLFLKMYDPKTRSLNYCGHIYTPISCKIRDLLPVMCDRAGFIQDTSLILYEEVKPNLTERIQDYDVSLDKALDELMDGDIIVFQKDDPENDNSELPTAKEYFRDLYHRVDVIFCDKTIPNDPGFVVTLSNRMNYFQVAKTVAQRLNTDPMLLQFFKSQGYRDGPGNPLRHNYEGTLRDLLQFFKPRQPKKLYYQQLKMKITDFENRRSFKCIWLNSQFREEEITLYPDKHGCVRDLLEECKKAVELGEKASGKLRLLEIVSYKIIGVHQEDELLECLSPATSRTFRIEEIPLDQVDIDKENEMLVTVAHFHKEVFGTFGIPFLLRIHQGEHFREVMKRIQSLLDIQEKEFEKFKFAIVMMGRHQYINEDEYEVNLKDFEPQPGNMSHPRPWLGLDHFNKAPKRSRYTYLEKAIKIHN
Summary of the method: as §1

USP8 = molecular target: T5, USP8 (UniProt P40818)
T5 sequence (whole entry): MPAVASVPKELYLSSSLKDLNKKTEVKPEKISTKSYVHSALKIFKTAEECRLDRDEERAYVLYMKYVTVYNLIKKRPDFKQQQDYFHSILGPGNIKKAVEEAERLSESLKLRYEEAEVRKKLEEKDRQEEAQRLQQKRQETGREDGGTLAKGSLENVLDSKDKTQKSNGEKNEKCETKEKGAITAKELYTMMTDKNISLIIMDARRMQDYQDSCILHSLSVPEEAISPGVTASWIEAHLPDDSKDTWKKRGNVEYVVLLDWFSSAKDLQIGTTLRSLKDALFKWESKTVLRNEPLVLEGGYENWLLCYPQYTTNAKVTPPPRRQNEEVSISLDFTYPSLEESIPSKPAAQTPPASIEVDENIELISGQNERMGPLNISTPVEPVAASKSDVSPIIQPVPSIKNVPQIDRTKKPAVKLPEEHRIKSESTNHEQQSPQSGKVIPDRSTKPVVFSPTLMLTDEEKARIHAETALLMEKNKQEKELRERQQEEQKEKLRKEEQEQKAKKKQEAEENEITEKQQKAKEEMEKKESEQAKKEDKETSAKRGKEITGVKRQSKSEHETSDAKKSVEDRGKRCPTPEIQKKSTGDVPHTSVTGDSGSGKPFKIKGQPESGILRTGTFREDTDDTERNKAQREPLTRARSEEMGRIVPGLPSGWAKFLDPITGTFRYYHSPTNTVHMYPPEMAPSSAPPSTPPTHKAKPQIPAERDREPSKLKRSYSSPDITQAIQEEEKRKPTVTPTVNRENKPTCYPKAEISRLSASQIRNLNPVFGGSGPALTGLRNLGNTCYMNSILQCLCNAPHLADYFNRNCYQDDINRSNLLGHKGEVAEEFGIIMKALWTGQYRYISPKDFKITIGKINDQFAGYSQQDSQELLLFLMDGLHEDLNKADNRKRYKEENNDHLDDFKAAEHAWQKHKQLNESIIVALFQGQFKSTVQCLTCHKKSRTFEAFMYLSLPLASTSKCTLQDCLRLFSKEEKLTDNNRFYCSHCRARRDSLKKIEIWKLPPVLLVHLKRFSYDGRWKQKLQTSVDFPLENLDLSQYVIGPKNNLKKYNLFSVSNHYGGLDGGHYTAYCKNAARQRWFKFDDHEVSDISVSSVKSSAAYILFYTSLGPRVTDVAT
Summary of the method: as §1

Measured: log2 ratio of Biotin-Ahx-Ub-VS probe labelling

NS(=O)(=O)c1ccc(Cl)c(NC(=O)CCl)c1
inactive: USP42 0.0225 | USP46 -0.123 | USP47 -0.247 | USP48 -0.536 | USP5 0.233 | USP54 -0.00214 | USP7 -0.207 | USP8 -0.125
